{
  "source": "paper PMC5913336",
  "about": "“True equilibrium measurement of transcription factor-DNA binding affinities using automated polarization microscopy”",
  "data": [
    {"molecular_target": "T1, Ems (Drosophila melanogaster, UniProt P18488 373-462)", "T1 sequence": "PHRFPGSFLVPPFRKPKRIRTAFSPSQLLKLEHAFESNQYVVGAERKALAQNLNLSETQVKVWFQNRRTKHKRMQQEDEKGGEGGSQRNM", "assay": "FP; 33 mM phosphate pH 7.0, 90 mM NaCl, 0.01% Tween 20, 0.1 mM DTT, 0.5% agarose; room temperature", "conditions": "tags: N-GST (pGEX-6P-1, kept); dsDNA, one strand shown", "values": [
      {"sequence": "CTCGTAATTAGCTCA", "binding signal": "1.19 Kd / Kd of best base at the position"},
      {"sequence": "CACGTTATTAGCTCA", "binding signal": "26.4 Kd / Kd of best base at the position"},
      {"sequence": "CACGTAATTAGCTGA", "binding signal": "4.73 Kd / Kd of best base at the position"},
      {"sequence": "CACGTAATTTGCTCA", "binding signal": "10.5 Kd / Kd of best base at the position"},
      {"sequence": "CACGTAATTAACTCA", "binding signal": "9.76 Kd / Kd of best base at the position"},
      {"sequence": "CACGTATTTAGCTCA", "binding signal": "11.1 Kd / Kd of best base at the position"},
      {"sequence": "CACGGAATTAGCTCA", "binding signal": "38.4 Kd / Kd of best base at the position"},
      {"sequence": "CACGTAAGTAGCTCA", "binding signal": "63.6 Kd / Kd of best base at the position"},
      {"sequence": "CACGTAATTAGCTAA", "binding signal": "3.58 Kd / Kd of best base at the position"},
      {"sequence": "CGCGTAATTAGCTCA", "binding signal": "1.07 Kd / Kd of best base at the position"},
      {"sequence": "CACGTAATAAGCTCA", "binding signal": "35.3 Kd / Kd of best base at the position"},
      {"sequence": "CACGTAATTAGCCCA", "binding signal": "4.42 Kd / Kd of best base at the position"},
      {"sequence": "CACGTAATTACCTCA", "binding signal": "1.46 Kd / Kd of best base at the position"},
      {"sequence": "TACGTAATTAGCTCA", "binding signal": "1.04 Kd / Kd of best base at the position"},
      {"sequence": "CACGTAAATAGCTCA", "binding signal": "54.5 Kd / Kd of best base at the position"},
      {"sequence": "GACGTAATTAGCTCA", "binding signal": "1.01 Kd / Kd of best base at the position"},
      {"sequence": "CACGTAGTTAGCTCA", "binding signal": "74.7 Kd / Kd of best base at the position"},
      {"sequence": "CACGTAATTAGTTCA", "binding signal": "3.85 Kd / Kd of best base at the position"},
      {"sequence": "CACGTAATTAGCTCG", "binding signal": "2.39 Kd / Kd of best base at the position"},
      {"sequence": "CACGTAATTAGCGCA", "binding signal": "6.39 Kd / Kd of best base at the position"},
      {"sequence": "CACGTAATTAGCACA", "binding signal": "5.4 Kd / Kd of best base at the position"},
      {"sequence": "CACGTAATTAGCTCC", "binding signal": "3.56 Kd / Kd of best base at the position"},
      {"sequence": "CACGTAACTAGCTCA", "binding signal": "72.2 Kd / Kd of best base at the position"},
      {"sequence": "CAAGTAATTAGCTCA", "binding signal": "1.41 Kd / Kd of best base at the position"},
      {"sequence": "CACGTAATCAGCTCA", "binding signal": "40.1 Kd / Kd of best base at the position"},
      {"sequence": "CATGTAATTAGCTCA", "binding signal": "1.24 Kd / Kd of best base at the position"},
      {"sequence": "CACGAAATTAGCTCA", "binding signal": "16.8 Kd / Kd of best base at the position"},
      {"sequence": "CACCTAATTAGCTCA", "binding signal": "1.08 Kd / Kd of best base at the position"},
      {"sequence": "CACGTAATTCGCTCA", "binding signal": "43.1 Kd / Kd of best base at the position"},
      {"sequence": "CACGTAATTGGCTCA", "binding signal": "8.18 Kd / Kd of best base at the position"},
      {"sequence": "CACGTAATGAGCTCA", "binding signal": "6.94 Kd / Kd of best base at the position"},
      {"sequence": "CACGTACTTAGCTCA", "binding signal": "47.3 Kd / Kd of best base at the position"},
      {"sequence": "AACGTAATTAGCTCA", "binding signal": "1.04 Kd / Kd of best base at the position"},
      {"sequence": "CACGCAATTAGCTCA", "binding signal": "2.2 Kd / Kd of best base at the position"},
      {"sequence": "CACGTAATTATCTCA", "binding signal": "1.9 Kd / Kd of best base at the position"},
      {"sequence": "CACGTGATTAGCTCA", "binding signal": "30.7 Kd / Kd of best base at the position"},
      {"sequence": "CACGTAATTAGGTCA", "binding signal": "7.3 Kd / Kd of best base at the position"},
      {"sequence": "CACATAATTAGCTCA", "binding signal": "1.34 Kd / Kd of best base at the position"},
      {"sequence": "CACGTCATTAGCTCA", "binding signal": "1.28 Kd / Kd of best base at the position"},
      {"sequence": "CACTTAATTAGCTCA", "binding signal": "2.71 Kd / Kd of best base at the position"}
    ]}
  ]
}
